# FBA Mtb inh = Mtb fructose-bisphosphate aldolase inhibition; inhibition, % at 1 µM; 360,000 tested, 2.3% active; AID 588726; purified M. tuberculosis FBA, fluorescence read-out; P9WQA3; in the data active = inhibition above about 27%;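 also: 0% = vehicle and 100% = reference inhibitor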
# CCHF vOTU inh = blocks the CCHF virus ovarian tumor domain protease; inhibition, % at 11.5 µM; 370,000 tested, 0.55% active; CCHFV vOTU protease, Pep-AMC fluorescence; also: 0% = vehicle wells with enzyme and 100% = no enzyme wells
# RecA splice inh = blocks M. tuberculosis RecA intein splicing. P9WHJ3. cell-free RecA intein splicing, fluorescence. inhibition, % (no concentration beside the values). 290,000 tested, 0.75% active; in the data active = inhibition above about 30%;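 also: 0% = vehicle wells and 100% = reference inhibitor control wells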
# Target sequence (P9WHJ3 whole entry, looked up, canonical isoform): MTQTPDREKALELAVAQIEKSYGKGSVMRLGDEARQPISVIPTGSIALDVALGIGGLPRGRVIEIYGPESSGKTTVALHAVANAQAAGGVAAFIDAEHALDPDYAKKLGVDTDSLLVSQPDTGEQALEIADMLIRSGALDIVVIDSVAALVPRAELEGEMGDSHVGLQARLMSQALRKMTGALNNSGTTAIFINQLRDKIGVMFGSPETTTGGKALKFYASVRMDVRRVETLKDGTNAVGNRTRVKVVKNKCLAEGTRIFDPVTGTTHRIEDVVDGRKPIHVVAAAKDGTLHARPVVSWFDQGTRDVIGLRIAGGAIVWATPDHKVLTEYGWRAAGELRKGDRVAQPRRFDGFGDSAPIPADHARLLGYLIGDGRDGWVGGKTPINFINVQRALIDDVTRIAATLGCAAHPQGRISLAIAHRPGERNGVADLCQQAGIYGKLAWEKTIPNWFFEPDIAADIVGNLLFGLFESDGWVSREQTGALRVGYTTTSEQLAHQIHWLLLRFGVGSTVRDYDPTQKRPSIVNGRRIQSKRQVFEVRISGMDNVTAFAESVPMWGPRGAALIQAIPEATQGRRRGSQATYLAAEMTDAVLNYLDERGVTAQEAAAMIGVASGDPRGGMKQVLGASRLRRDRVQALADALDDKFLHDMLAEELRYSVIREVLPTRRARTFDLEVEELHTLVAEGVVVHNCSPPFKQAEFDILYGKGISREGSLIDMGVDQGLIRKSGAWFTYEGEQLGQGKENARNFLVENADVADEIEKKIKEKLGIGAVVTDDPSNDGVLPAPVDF
# GDH-TPI counter-1 = GDH-TPI coupled enzyme inhibition counter-screen. 360,000 tested, 1.2% active. GDH-TPI coupled enzyme counterscreen, NADH absorbance. inhibition, % at 4.8 µM. AID 588335;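 also: 0% = DMSO wells and 100% = wells lacking the enzyme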
# Mtb FBA confirm = confirmation of M. tuberculosis fructose-bisphosphate aldolase inhibitors. shares compounds with FBA Mtb inh. purified M. tuberculosis FBA, fluorescence read-out. inhibition, % at 1 µM. 5,600 tested, 78% active. AID 651616; in the data active = inhibition above about 27%;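 also: 0% = vehicle wells and 100% = reference inhibitor wells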
# GDH-TPI counter-2 = GDH-TPI inhibition counter-screen for FBA inhibitors; shares compounds with FBA Mtb inh; GDH-TPI coupled enzyme counterscreen, fluorescence; inhibition, % at 1 µM; 5,600 tested, 81% active; in the data active = inhibition above about 10%
# GDH-TPI DR = inhibits GDH-TPI coupling enzymes in dose response; shares compounds with FBA Mtb inh; GDH-TPI coupled enzyme assay, fluorescence, artifact counterscreen; IC50, µM; 170 tested, 79% active; AID 652145; call rule not given here
# Active calls of the source: *; x = no result given; + = active, no number. Compounds with a hit are over-represented: about 4.2% of the library has one in this group of screens. Rule as the data show it, unless noted: active = inhibition above about 30%; inactive = the rest.
SMILES,FBA Mtb inh,CCHF vOTU inh,RecA splice inh,GDH-TPI counter-1,Mtb FBA confirm,GDH-TPI counter-2,others
COc1ccc(-c2cc(=O)c3cc(OC)c(OC)cc3[nH]2)cc1,57.5*,-29.8,-1.2,19.0,65.6*,59.2*,
COc1cccc(/C=C2/SC(=O)N(C)C2=O)c1OCc1ccc(C(=O)O)cc1,-3.0,6.6,x,13.3,x,x,
COC(=O)[C@H](Cc1ccccc1)NC(=O)NC(C)CCc1ccccc1 (some centres undefined),76.8*,-7.0,2.4,2.9,+,+,
Nc1ccccc1C(=O)NCCCN1CCN(c2cccc(Cl)c2)CC1,54.1*,-19.4,3.1,1.1,68.7*,71.7*,
Cc1onc(NC(=O)CSCC(=O)O)c1Br,2.4,-3.0,-0.1,-6.1,x,x,
COc1ccccc1NC(=O)OC[C@@H]1CSCCS(=O)(=O)N1,x,-8.2,x,x,x,x,
O=C(/C=C/c1ccc(Cl)cc1)N1CCN(c2ccccn2)CC1,0.0,6.5,-0.5,8.6,x,x,
CCOC(=O)c1nc(N)c(C(=O)OCC)[nH]1,59.3*,-26.2,-2.0,5.9,197.8*,165.7*,
CCCc1c(-c2cccc(F)c2)ncn1CCc1ccccc1OC,x,19.9,x,x,x,x,
Cn1nc(-c2ccc(Cl)cc2)c2cc(C(=O)NCCCN3CCCC3)sc21,35.2*,-14.4,x,13.0,80.8*,70.7*,
O=C(Nc1ccc(-c2nc3ccccc3[nH]2)cc1)c1ccccc1NS(=O)(=O)c1ccc(F)cc1,86.6*,14.5,24.6,31.4*,+,+,
COc1ccc(-c2cc(=O)c3cc(F)ccc3[nH]2)cc1,31.1*,-3.4,0.5,-2.0,126.1*,98.5*,
Cc1nnc(N)s1,1.4,4.9,2.2,4.8,x,x,
Nc1ccc(C#Cc2c(-c3ccsc3)oc3ccc(N4CCOCC4)cc23)cc1,40.8*,-6.1,1.6,21.6,101.7*,74.9*,
COC(=O)[C@@]12C[C@@H](CC(=O)NCc3ccccc3)C(=O)N(Cc3ccco3)C1=CCC(C)(C)C2,x,8.3,x,x,x,x,
CN(C)c1ncccc1-c1nc2ccccc2s1,30.3*,-42.4,-9.4,12.9,30.6*,17.2*,
CN1CCSc2ccc(C(=O)NCc3ccccc3)cc21,95.8*,-97.0,-6.4,17.9,+,167.0*,
COc1cc(/C=N/NC(=O)c2cc(-c3ccccc3)nc3ccccc23)cc(OC)c1O,-3.9,0.6,-0.6,22.9,x,x,
Cc1c(NC(=S)N/N=C/c2ccc(Br)cc2)c(=O)n(-c2ccccc2)n1C,0.1,17.4,-2.9,18.4,x,x,
CCc1nnc(NC(=O)c2cc(-c3ccccn3)nc3ccc(Br)cc23)s1,-4.5,-1.0,2.7,-4.1,x,x,
CC1CC(C)CN(C(=O)C2CCC(CNS(=O)(=O)c3ccccc3)CC2)C1 (centres undefined),-0.3,-9.0,1.2,9.0,x,x,
CCOC(=O)C1CCN(C(=O)c2cc3c(s2)-c2ccccc2OC3)CC1,85.4*,-110.6,0.4,25.7,3.1,-3.2,
Cc1ccc(NC(=O)CN2C(=O)NC(Cc3ccccc3)C2=O)cc1Cl (centres undefined),2.0,-3.3,x,1.6,x,x,
COc1ccc(CC(=O)Nc2ccc(S(=O)(=O)N3CCCC3)cc2)c(OC)c1,0.1,2.0,x,-0.5,x,x,
CCN1CCSc2ccc(C(=O)NCc3cccc(Br)c3)cc21,40.1*,-35.8,-14.8,6.2,106.9*,82.3*,
SMILES,FBA Mtb inh,CCHF vOTU inh,RecA splice inh,GDH-TPI counter-1,Mtb FBA confirm,GDH-TPI counter-2,others
CCCCCCNC(=O)O[C@H]1Cn2c(=O)n(CCCCCC)c(=O)n2[C@@H]2CN(S(=O)(=O)c3ccc(C)cc3)C[C@]12O,-2.2,27.9,x,-2.4,x,x,
COc1ccc(-c2cc3ccccc3n2CC(O)CN2CCN(CCO)CC2)cc1 (centres undefined),32.6*,7.9,x,3.4,-7.5,-4.6,
COc1ccc(-c2nnc(-c3ccc(C)cc3)o2)cc1,62.4*,-12.5,2.8,-2.1,7.4,-4.0,
COCCn1c(SCC(=O)N2CCCCC2)nc2c(c1=O)SCC2,41.1*,1.2,-0.2,12.6,18.3,5.7,GDH-TPI DR=>10
CC(C)=CCOc1ccc2c(C)c(CCC(=O)N3C[C@H]4C[C@@H](C3)c3cccc(=O)n3C4)c(=O)oc2c1C,82.3*,-25.6,x,10.4,101.6*,92.1*,
COC(=O)CN(c1ccccn1)S(=O)(=O)c1ccccc1,37.5*,0.4,-0.6,16.7,115.4*,100.4*,
O=C(NCc1cccnc1)c1ccc(-c2ccc(Cl)cc2)o1,28.6*,2.5,1.5,1.9,113.4*,103.5*,
CC(C)OC(=O)N(C)C[C@@H]1OCc2cnnn2CCCC(=O)N([C@H](C)CO)C[C@@H]1C,-2.8,17.7,x,-1.4,x,x,
COc1ccc(OC)c(/C=N/NC(=O)CCc2n[nH]c(=O)[nH]c2=O)c1,60.1*,-51.3,1.5,13.2,118.7*,87.1*,
COC(=O)c1cc2c(=O)c3ccccc3oc2nc1/C=C/N(C)C,32.0*,-14.0,-6.7,2.5,97.7*,64.3*,
O=C(Nc1ccc(S(=O)(=O)Nc2ncccn2)cc1)c1ccccc1NS(=O)(=O)c1ccc(F)cc1,72.6*,4.1,0.0,5.0,-4.4,-4.4,
CCOC(=O)c1sc(NC(=O)c2sccc2C)cc1C,0.5,29.2,-0.9,9.1,x,x,
CCc1c(C)nc2cc(-c3ccc(OC)cc3)[nH]n2c1=O,34.6*,-6.0,-1.1,11.0,+,+,
CCC(C(=O)N1CCc2cc(OC)c(OC)cc2C1)c1ccccc1 (centres undefined),2.1,14.9,5.8,8.6,x,x,
COc1ccc(-c2cn3cc(C)ccc3n2)cc1Br,30.0*,-7.5,-1.7,11.4,130.0*,109.3*,
CC1Cc2ccccc2N1CC(=O)NC(=O)NC(C)(C)C (centres undefined),6.5,19.0,1.0,-3.1,x,x,
Cc1ccc2nc(NCCNC(=O)c3ccccc3)c(C#N)cc2c1,48.1*,-32.6,-27.8,3.0,188.6*,144.2*,
Cn1c(/C=N/n2cnnc2)nc2ccccc21,45.3*,-37.3,0.4,37.5*,13.9,-2.5,
O=C(Cn1ccc(C(F)(F)F)n1)N/N=C/c1ccc(N2CCOCC2)cc1,39.0*,-22.4,0.7,30.6,127.4*,101.6*,
COc1ccccc1C=NN=C(N)C(N)=NN=Cc1ccccc1OC,-2.8,20.5,x,28.0,x,x,
CN1CCN([C@H]2CS(=O)(=O)N[C@@H]2COCc2ccccc2)CC1,-1.9,12.2,x,x,x,x,
Clc1ccc(SCc2nc3ccccc3[nH]2)cc1,2.1,11.2,3.6,-5.6,x,x,
Cc1cc(O)ccc1Nc1nc(-c2cccnc2)cs1,0.7,-9.6,2.0,17.4,x,x,
Nc1nc2nccc(-c3cccnc3)n2n1,64.5*,-43.5,2.1,19.2,-8.5,-4.9,
CC(=O)N1CCN(C(=O)c2cc(=O)c3ccccc3o2)CC1,-3.7,4.5,-0.4,5.0,x,x,
Cc1c(OCC(=O)N[C@@H](Cc2ccccc2)C(=O)O)ccc2c1oc(=O)c1ccccc12,51.9*,-37.3,6.7,11.8,+,+,
CCC(=O)Nc1ccc(C(=O)NNC(=O)c2ccc([N+](=O)[O-])cc2)cc1,-0.4,-16.4,1.2,2.5,x,x,
O=C(NC1CCCC1)C(c1ccccn1)N(Cc1ccc(F)cc1)C(=O)c1csnn1 (centres undefined),-8.3,-3.0,-0.6,-4.7,x,x,

# High-throughput results (PubChem BioAssay)
